# Sampled rows, rich in hits. Any-hit rate of the full collection: about 3.5%.
# FBW7 act – human FBW7 E3 ligase activation, primary screen; 650,000 compounds, 0.13% hits; AlphaScreen FBW7–phospho-cyclin E peptide binding, activator screen; Q969H0; normalized activity (activation), % at 26.1 µM; in the data active means normalized activity above about 1.9%;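 further: purified mutant Fbw7 with reduced substrate affinity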
# Target sequence (Q969H0 whole entry, looked up): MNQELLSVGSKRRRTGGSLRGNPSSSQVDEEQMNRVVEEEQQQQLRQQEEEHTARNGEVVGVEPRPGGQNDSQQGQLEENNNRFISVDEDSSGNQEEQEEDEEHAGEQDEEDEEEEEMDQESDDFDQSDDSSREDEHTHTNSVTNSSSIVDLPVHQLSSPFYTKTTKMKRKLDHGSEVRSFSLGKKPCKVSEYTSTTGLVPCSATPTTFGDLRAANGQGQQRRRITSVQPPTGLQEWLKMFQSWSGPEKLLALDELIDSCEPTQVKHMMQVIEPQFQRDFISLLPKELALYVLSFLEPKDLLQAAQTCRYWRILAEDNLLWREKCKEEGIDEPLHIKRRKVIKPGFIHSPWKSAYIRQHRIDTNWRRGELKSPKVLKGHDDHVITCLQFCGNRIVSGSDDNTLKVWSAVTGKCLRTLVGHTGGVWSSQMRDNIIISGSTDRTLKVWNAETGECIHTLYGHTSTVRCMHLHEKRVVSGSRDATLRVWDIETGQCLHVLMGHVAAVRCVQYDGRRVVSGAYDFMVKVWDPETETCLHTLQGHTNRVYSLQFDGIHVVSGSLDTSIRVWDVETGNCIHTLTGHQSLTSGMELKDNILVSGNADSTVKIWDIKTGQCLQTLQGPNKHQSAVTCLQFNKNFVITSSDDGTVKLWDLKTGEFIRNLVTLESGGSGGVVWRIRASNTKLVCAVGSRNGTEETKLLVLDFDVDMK
# MITF inh – human MITF inhibition, primary screen; 650,000 compounds, 0.91% hits; AID 1259374; inhibition, % at 2.6 µM; AlphaScreen MITF homodimerization, bead proximity signal; in the data active means inhibition above about 50%;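 further: 0% = vehicle wells with protein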
# TEAD-YAP block – TEAD-YAP interaction inhibition. HEK-TIYL cells, TEAD-Gal4/YAP UAS-luciferase luminescence. inhibition, % at 9.12 µM. 640,000 compounds, 1.4% hits. AID 1259422; in the data active means inhibition above about 32%;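 further: 0% = median of test compound wells and 100% = reference inhibitor wells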
# GPR151 activ – human GPR151 activation; Q8TDV0; PathHunter beta-arrestin GPR151 cells, luminescence; activation, % at 11.2 µM; 650,000 compounds, 1% hits; in the data active means activation above about 4.9%;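 further: 0% = median of compound wells and 100% = cells with positive control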
# An asterisk follows results filed as active.
SMILES,FBW7 act,MITF inh,TEAD-YAP block,GPR151 activ
C=CC[n+]1c(Nc2ccc(NC(C)=O)cc2)sc(C)c1-c1ccccc1,0,13,33*,0
Clc1ccc2nc(C3CCN(Cc4nnnn4Cc4cccs4)CC3)[nH]c2c1,0,12,36*,-1
COc1ccc(Nc2ccnc3c(-c4ccc(O)cc4)cnn23)cn1,0,-15,91*,-2
O=C1N[C@@H](Cc2ccc(O)cc2)C(=O)N2CCN(C(=O)OCc3ccccc3)C[C@H]12,0,-17,-6,-2
CCOC(=O)C1=C(C)NC2=C(C(=O)C(C(=O)OCC)C(c3ccccc3OC)C2)C1c1cc(OC)ccc1OC (stereo unspecified),0,4,10,-2
Cc1c(N)cccc1-c1nc2ccccc2o1,0,-3,57*,-3
CCOC(=O)N1CCN(C(=O)N2c3ccccc3Sc3ccccc32)CC1,0,-2,56*,1
COCc1cc(C)nc2sc3c(=O)n(-c4ccc(C)cc4C)nnc3c12,0,16,5,1
O=C(COc1ccc(Br)cc1Cl)Nc1nccs1,1,12,92*,-8
Nc1ccc(-c2nc3cccnc3s2)cc1,0,-9,34*,-8
CC(C(=O)Nc1ccc(Cl)cn1)N1Cc2ccccc2C1=O (stereo unspecified),0,-11,85*,-1
O=C(CSc1nnc2c(n1)[nH]c1ccccc12)Nc1ccccc1F,0,0,-19,-1
COC(=O)c1c(NC(=O)c2cc([N+](=O)[O-])ccc2Cl)sc(C(=O)N(C)C)c1C,0,3,15,-1
CCCNc1nccn2c(-c3cccc(NC(C)=O)c3)cnc12,-1,-14,69*,-1
O=C1CCCN1CCCNc1nc(Nc2ccccc2)nc2c1ncn2-c1ccsc1,0,9,65*,1
CC(=O)c1cccc(-c2nc(NCCc3ccc(O)cc3)c3ncn(C(C)C)c3n2)c1,0,-8,63*,-1
O=C(O)c1ccccc1NC1SC(=O)N(Cc2ccc([N+](=O)[O-])cc2)C1=O (stereo unspecified),0,0,7,3
Nc1ccc(OCC[n+]2ccc(CCS(=O)(=O)O)cc2)cc1,0,0,-8,1
O=C(CCc1nnc2n(Cc3ccc(F)cc3)c(=O)c3ccccc3n12)Nc1ccccc1,0,4,-3,-1
COc1ccc(C(=O)Nc2cccc(C)c2)cc1,0,-4,66*,-9
O=C(Nc1nc2ccc(C(=O)N3CCOCC3)cc2s1)c1cccs1,0,15,42*,-9
CCOC(=O)c1sc2ncn(CC(=O)NCCC3=CCCCC3)c(=O)c2c1C,2.2*,-13,-4,2
CCn1c(O)c(N=NC(=O)c2ccc(C)nc2)c2ccccc21,0,11,3,2
O=[N+]([O-])c1cc(/C=N\Nc2nccs2)ccc1O,0,95*,0,0
O=C1c2ccccc2C(=O)N1Cc1cc(Cl)c2cccnc2c1O,0,9,9,1
SMILES,FBW7 act,MITF inh,TEAD-YAP block,GPR151 activ
CCOc1ncccc1C(=O)Nc1ccc2c(C)cc(=O)oc2c1,0,5,-3,-1
COc1cc(CN2CCC(C)CC2)c([N+](=O)[O-])cc1OC,0,-6,0,0
COc1cc(/C=C2/SC(=S)N(C)C2=O)cc(Br)c1O,0,15,0,3
CCOc1ccc(C2C(C(=O)OC)=C(C)NC3=C2C(=O)CC(c2ccc(OC)c(OC)c2)C3)cc1 (stereo unspecified),0,0,-11,0
CCC(CO)Nc1ccc2ncc(-c3ccco3)n2n1 (stereo unspecified),0,20,33*,0
CCOc1ccccc1NC(=O)c1cnc(N2CCN(c3ccccn3)CC2)c2ccccc12,0,8,55*,1
COc1cc(/C=c2/sc3nc4ccccc4n3c2=O)ccc1O,0,-16,-12,-1
O=C(Nc1ccc(Br)cc1)c1ccc([N+](=O)[O-])o1,0,10,9,1
Clc1cccc(-c2cnn3c(NCc4ccco4)ccnc23)c1,2.0*,11,18,-2
O=C(Nc1ccc2c(c1)OCO2)N1CCN(C2CCCCC2)CC1,0,-1,-16,-1
O=C1c2ccccc2C(=O)N1/N=C/c1ccc(Br)s1,0,9,-12,0
Cc1cccn2cc(-c3ccc(NC(=O)C(C)(C)C)cc3)nc12,0,-13,64*,-4
CC(C)C(=O)Nc1ccc(NC(=O)c2ccco2)nc1,0,18,74*,-2
O=[N+]([O-])c1ccc(C(Nc2ccccn2)c2ccc3cccnc3c2O)cc1 (stereo unspecified),-1,15,72*,0
CCOC(=O)CCCN1C(=O)S/C(=C/c2ccc(OC)cc2)C1=S,1,9,47*,-1
O=C(COc1ccc(Br)cc1)OCc1ccccc1,1.9*,7,-4,-1
CCCNc1nc(SC)nc2c1cnn2CCNC(=O)c1ccc(OC)cc1OC,0,2,36*,1
Cn1cc(-c2ccc3cnc(Nc4ccc(N5CCOCC5)cc4)nc3c2)cn1,1,19,60*,2
O=C(Nc1cc(=O)[nH]c(=O)[nH]1)c1cc(Cl)ccc1[N+](=O)[O-],0,-4,11,-2
O=C1c2cccc(N3CCCC(C(=O)N4CCC[C@H]4CO)C3)c2C(=O)N1C1CCCC1 (stereo partly specified),0,4,-31,2
Cc1cccnc1C(NC(=O)C1CCN(C(=O)N2CCCC2)CC1)c1ccc(F)cc1 (stereo unspecified),0,-2,-14,1
O=C(O)c1cc(N2C(=O)/C(=C/c3cccc(O)c3)SC2=S)ccc1O,0,-1,3,1
CC(NC(=O)c1ccco1)c1ccc(Br)cc1 (stereo unspecified),0,10,9,-1
CCOc1cc(C(Nc2ccccn2)c2ccc3cccnc3c2O)ccc1OC (stereo unspecified),0,31,89*,1
COC(=O)/C(N=Nc1ccc(-c2ccccc2)cc1)=C(/O)CCl,0,7,61*,-7
SMILES,FBW7 act,MITF inh,TEAD-YAP block,GPR151 activ
Clc1ccc(OCc2nc(-c3ccccn3)no2)c(Cl)c1,0,5,36*,-5
Cc1ccc(S(=O)(=O)C(CC(=O)c2ccccc2)c2ccc(Cl)cc2)cc1 (stereo unspecified),0,-3,3,-1
CCCN1C(=O)C(=O)c2cc(Br)ccc21,0,-13,63*,0
C=CCNc1cc(-c2ccccn2)nc(-c2ccccn2)n1,-1,115*,50*,1
CC(C)=CC(=O)OCC(=O)Nc1ccccc1C#N,0,0,1,3
CCOC(=O)c1sc(NC(=O)c2cc([N+](=O)[O-])ccc2Cl)c(C(=O)OCC)c1C,0,15,8,-1
CC(C)(C)c1ccc(CN[C@H]2C[C@H]3C(=O)N[C@@H](Cc4ccccc4)C(=O)N3C2)cc1,0,0,2,0
COc1ccccc1-n1c(SCC(=O)N2CCCCCC2)nc2c(c1=O)SCC2,0,-3,-1,-1
CC(C)n1cnc2c(Nc3ccc(N4CCOCC4)cc3)nc(Nc3nc4ccccc4n3C)nc21,0,-3,33*,0
O=C(COc1cc(Cl)c(Cl)cc1Cl)Nc1nccs1,0,4,59*,-1
O=C(NC1CCC(CC2CCC(NC(=O)c3ccncc3)CC2)CC1)c1ccncc1 (stereo unspecified),0,-9,32*,0
